The text below walks through data of PubChem BioAssay AID624354 (Sanford-Burnham Center for Chemical Genomics, 2012).

In all, about 360,000 compounds went through this assay and about 3,800 (1.1%) were called active.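 Rule for the calls: active = compounds causing at least 50% loss of cell viability in the single-dose screen, relative to plate controls; inactive = the rest.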 Many of the other results were omitted from the sample, so actives are more common in it than they were.

The assay can be described thus: TRAIL-exposed caspase-8 expressing cell killing – NB7+C8 cells, ATPlite luminescence, TRAIL sensitizer project, primary screen (AID 624354). To be noted: at 10 µM, hits give high values.
Take `Cc1cc(NC(=O)CCC(=O)N(Cc2ccccc2)C(C(=O)NC2CCCC2)c2ccc(C)o2)no1` (stereo not given): the inhibition (viability loss, TRAIL sensitization) was -0.804% (inactive). On to `CCN(C(=O)COc1cccnc1[N+](=O)[O-])C1CCS(=O)(=O)C1` (stereo not given), for which the inhibition (viability loss, TRAIL sensitization) is -20.2% (inactive).

With `C[C@@H]1CN([C@@H](C)CO)C(=O)c2cc(NS(C)(=O)=O)ccc2O[C@@H](C)CCCCO[C@H]1CN(C)C(=O)Nc1ccc2c(c1)OCO2`, the inhibition (viability loss, TRAIL sensitization) is -14.6% (inactive). Then `COc1ccc(/C=N/NC(=O)Cn2cc(C(F)(F)F)ccc2=O)cc1`, with -0.17% (inactive); and `O=C(Nc1n[nH]c(C(F)(F)F)n1)c1cccs1`, with -2.07% (inactive). Then `O=C(Nc1ccc(Cl)cn1)c1ccc2c(c1)OCCO2`, with 64% (active); and `Cn1c(CC(=O)NNC(=O)c2ccccc2F)nc2ccccc21`, with 11.4% (inactive). Then `COc1ccc([C@H]2CC(=O)C[C@@H](CCn3cc(CC4CCCC4)nn3)O2)cc1`, with 6.31% (inactive); and `Cc1ccccc1N(C(=O)CNC(=O)c1cccs1)C(C(=O)NC1CCCC1)c1ccncc1` (stereo not given), with 34.8% (inactive).

`N/C(=N\OC(=O)c1ccc([N+](=O)[O-])cc1)c1ccccn1`: the inhibition (viability loss, TRAIL sensitization) is 24.5% (inactive). Then `CCOC(=O)C1=C(C)NC(C)=C(C(=O)OCC)C1C1=COCCO1`, with -19.1% (inactive). With `O=C(CC1SC(N2CCOCC2)=NC1=O)Nc1ccccc1F` (stereo not given), the inhibition (viability loss, TRAIL sensitization) was 7.68% (inactive). Then `Cn1c(NN)nc2sc3c(c2c1=O)CCC3`, with -10.7% (inactive). For the compound `CCOc1ccc(/C=C(/NC(=O)c2ccccc2)C(=O)NCCC(=O)O)cc1`, the inhibition (viability loss, TRAIL sensitization) is -4.31% (inactive). Take `O=c1c(-c2ccc(Cl)cc2)[n+]([O-])c2ccccc2n1OCc1nc2ccccc2[nH]1`: the inhibition (viability loss, TRAIL sensitization) was -24.1% (inactive). Then `CC(OC(=O)CNC(=O)c1ccco1)C(=O)Nc1ccc(Cl)cn1` (stereo not given), with 8.79% (inactive). Then `CC(=O)Nc1cccc(C(=O)OCC(=O)c2ccc3c(c2)OCO3)c1`, with 61.4% (active); and `CC(C)(C)c1nc2ccccc2c(=O)n1N1C(=O)c2ccccc2C1=O`, with 11.4% (inactive).

With `Cc1c(Br)c([N+](=O)[O-])nn1CC(=O)N1CCN(Cc2ccccc2)CC1`, the inhibition (viability loss, TRAIL sensitization) is -5.96% (inactive). Then `CN(C)C(=O)c1cccc(-c2cnc3c(NC=O)cc(-c4ccc(F)cc4)cn23)c1`, with 16.1% (inactive); and `Cc1cc(C)n2nc(C(=O)OCC(=O)N(C)CC(=O)Nc3ccc(F)cc3)nc2n1`, with 2.14% (inactive). Then `COC(=O)C[C@@H]1C=C[C@@H](NS(=O)(=O)c2cccc(OC)c2)[C@@H](CO)O1`, with 4.54% (inactive); and `CCOc1ccc2cc(C#N)c(SCC(=O)OC)nc2c1`, with 51.7% (active); and `COc1ccc(NC(=O)c2cc(=O)[nH]c3ccccc23)cc1S(=O)(=O)N1CCOCC1`, with -0.328% (inactive). Then `Cc1nc2cc(S(=O)(=O)C(F)(F)F)ccc2s1`, with 15.9% (inactive); and `CCOc1ccc(/C=N\NC(=O)c2c(C)nc3cc(C)ccn23)cc1`, with 7.46% (inactive); and `COC(C(=O)Nc1ccc(S(=O)(=O)Nc2ccc(C)c(C)c2)cc1)c1ccccc1` (stereo not given), with 5.37% (inactive).

For the compound `Cc1ccccc1S(=O)(=O)N1[C@@H](c2cccc(Cl)c2)C(C(=O)O)=CC[C@H]1c1ccc(Cl)cc1`, the inhibition (viability loss, TRAIL sensitization) was 15.5% (inactive). Then `Cc1cccc(NS(=O)(=O)c2cccc(C(=O)NNC(=O)c3ccccc3O)c2)c1`, with 24.7% (inactive); and `CC(C)COc1ccc(C(=O)OCC(=O)NCCC2=CCCCC2)cc1`, with -6.49% (inactive).

Regarding `Cc1noc(C)c1CSCC(=O)Nc1nc2ccc(Oc3ccccc3)cc2s1`, the inhibition (viability loss, TRAIL sensitization) was -12.9% (inactive). Then `COc1cc(SC)ccc1C(=O)Nc1nc(C)cs1`, with 92.9% (active); and `O=c1oc(-c2ccccc2NS(=O)(=O)c2ccc(Cl)cc2)nc2ccccc12`, with 6.47% (inactive); and `OC1CN=C2Sc3ccccc3N2C1` (stereo not given), with -13.7% (inactive). Then `CN(C)CCCN(C(=O)c1ccc(S(=O)(=O)N2CCCc3ccccc32)cc1)c1nc2ccc(F)cc2s1`, with 49.7% (active). Then `CN1C(=O)[C@H]2[C@@H](/C=C/c3ccccc3)N3C(=O)CN(Cc4ccc(-c5ccccc5)cc4)C(=O)[C@@]3(C)[C@H]2C1=O`, with 7.89% (inactive); and `Cc1ccc(NC(=O)N2CCC(C(=O)NCc3ccc(F)cc3)CC2)cc1`, with 1.96% (inactive); and `CCCOC1CCCN(Cc2cn(C)nc2-c2ccccc2F)C1` (stereo not given), with 3.04% (inactive). Turning to `CC(=O)Nc1ccc2nc(NC(=O)CS(=O)(=O)c3ccc(F)cc3)sc2c1`, the inhibition (viability loss, TRAIL sensitization) is -11.1% (inactive). Consider `O=c1c(-c2ccccc2)cnc2n1CCS2`, for which the inhibition (viability loss, TRAIL sensitization) was -0.958% (inactive). As for `O=C(Cc1nc2ccccc2[nH]c1=O)c1ccc(Cl)cc1`, the inhibition (viability loss, TRAIL sensitization) was 60.2% (active). As for `Cc1nc2ccccc2n1C(=O)N1CCOCC1`, the inhibition (viability loss, TRAIL sensitization) was -8.36% (inactive). Then `Cc1ccccc1OCC(=O)NCC(=O)OCC(=O)c1ccc2ccccc2c1`, with -20.2% (inactive); and `Cc1cn([C@H]2C[C@H](O)[C@@H](CNC(=O)[C@H](N)Cc3cccnc3)O2)c(=O)[nH]c1=O`, with -0.759% (inactive); and `O=C(N/N=C/c1cc([N+](=O)[O-])ccc1O)/C(=C\c1cccs1)NC(=O)c1ccccc1`, with 41.5% (inactive). Then `COc1ccc(C(=O)Nc2ccccc2C(=O)N/N=C/c2ccc(O)c(OC)c2)cc1`, with 95.8% (active). Then `Cc1ccsc1C(=O)OCC(=O)c1cc(C)n(CC2CCCO2)c1C` (stereo not given), with 75.4% (active); and `COC(=O)C[C@@H]1C=C[C@@H](NC(=O)c2cccnc2)[C@@H](CO)O1`, with -8.25% (inactive). Consider `CC1(C(=O)NCc2ccco2)Cc2c(-c3ccc4c(c3)OCO4)ccnc2O1` (stereo not given), for which the inhibition (viability loss, TRAIL sensitization) was 14.9% (inactive). Then `COc1cccc(-n2c(=O)c3c(C)c(C(=O)N(C)C)sc3n(CC(=O)NCCc3ccc(OC)c(OC)c3)c2=O)c1`, with -6.94% (inactive); and `CCOc1ccc(N/C=C/C(=O)c2ccccc2)cc1`, with 66.6% (active).

Take `Cc1ccc(-c2cn3cc(C)ccc3n2)cc1`: the inhibition (viability loss, TRAIL sensitization) is 87.8% (active). For `Cc1cc(Cl)c2oc(C(=O)N3CCC(O)(c4ccccc4)CC3)c(C)c2c1`, the inhibition (viability loss, TRAIL sensitization) is 12.6% (inactive). Then `CCCNC(=O)C1(C)CCN1C(=O)Cc1ccc(-c2ccccc2)cc1` (stereo not given), with 5.54% (inactive).

For the compound `Cc1ccc(C)c(S(=O)(=O)N2CCN(c3ncnc4sccc34)CC2)c1`, the inhibition (viability loss, TRAIL sensitization) was 66.5% (active).

As for `Brc1ccc(-c2csc(N/N=C/c3cccnc3)n2)cc1`, the inhibition (viability loss, TRAIL sensitization) was 2.52% (inactive). Then `CCOc1ccc(S(=O)(=O)N2CCC(c3ccccc3)CC2)cc1C(=O)O`, with -3.46% (inactive). For the compound `CC(=O)N1c2ccc(S(=O)(=O)N3CCCC(C(=O)NCc4ccc(Cl)cc4)C3)cc2CC1C` (stereo not given), the inhibition (viability loss, TRAIL sensitization) is 15.2% (inactive). Then `COc1cc2c(cc1OC)C(C)N(S(=O)(=O)c1cnc(Cl)c(Cl)c1)CC2` (stereo not given), with 75.2% (active). Then `CCOc1cc(/C=N/NC(=O)c2c(C)nc3ccc(Cl)cn23)ccc1O`, with -7.66% (inactive); and `Cc1ccc(/C=N/NC(=O)c2sccc2OCc2ccc(F)cc2)cc1`, with 15.2% (inactive). Then `O=C(Nc1ccc(NC(=O)c2cccs2)cn1)c1ccco1`, with 63% (active); and `Cc1ccnc(NC(=O)CNC(=O)c2ccccc2)c1`, with -13.7% (inactive).

For the compound `CCc1nc2ccc(C(=O)N3CCN(c4cccc(Cl)c4)CC3)cc2nc1CC`, the inhibition (viability loss, TRAIL sensitization) was 1.3% (inactive). Then `COc1ccc2occ(C(=O)c3ccc(N=C(C)N(C)C)cc3)c2c1`, with 10.5% (inactive). With `CCC1Oc2ccccc2N(CC(=O)NCCCN2CCN(CC)CC2)C1=O` (stereo not given), the inhibition (viability loss, TRAIL sensitization) was -10.7% (inactive). Regarding `Cc1cc(C)cc(NC(=O)NCc2ccccn2)c1`, the inhibition (viability loss, TRAIL sensitization) is 7.88% (inactive). Then `Cc1ccc(S(=O)(=O)N2CCC3(CC2)OCCO3)c(C)c1`, with 1.61% (inactive).

Turning to `Brc1ccc(C2CC(c3ccccc3)=Nc3ccccc3N2)cc1` (stereo not given), the inhibition (viability loss, TRAIL sensitization) is 24.3% (inactive). Then `COc1ccc2nc(-c3ccccn3)ccc2c1`, with 80.3% (active); and `CS(=O)(=O)N(CC(=O)N1CCN(c2ccc(F)cc2)CC1)C1CCCCC1`, with -11.1% (inactive); and `COc1cc(OC)cc(-c2nc(=S)n3ccsc3n2)c1`, with -7% (inactive). Then `COCCn1c(SCC(=O)c2[nH]c(C)c(C(C)=O)c2C)nc2ccccc2c1=O`, with -10% (inactive); and `O=C1C[C@@H]2c3c(cccc3CN1Cc1ccccc1)C[C@@H](O)[C@H]2O`, with -11.3% (inactive); and `COc1ccc(C2=Nc3cc(C)ccc3OC2)cc1`, with 58.6% (active).

Take `COc1ccc(-c2nc3ccc(Br)cn3c2Cc2ccc(C)cc2)cc1OC`: the inhibition (viability loss, TRAIL sensitization) is 3.92% (inactive).

For `Oc1cccc2cc(-c3ccncc3)cnc12`, the inhibition (viability loss, TRAIL sensitization) is 47.7% (inactive). Then `CN(C)C1=NC[C@H](Cc2ccccc2)N1CCc1ccc(F)cc1`, with 6.59% (inactive); and `Cc1ccc(S(=O)(=O)NC[C@H]2O[C@@H](n3cnc4c(N)ncnc43)[C@H](O)[C@@H]2O)s1`, with -2.79% (inactive). Then `C=CCn1c(C)cc(C(=O)CN2C(=O)c3ccccc3C2=O)c1C`, with 52% (active); and `CCN(CC)S(=O)(=O)c1ccc(N2CCOCC2)c(NC(=O)C2CSC3(C)CCC(=O)N23)c1` (stereo not given), with -1.07% (inactive). Consider `CC(/C=C/C1(O)C(C)CC(=O)CC1(C)C)OC1OC(CO)C(O)C(O)C1O` (stereo not given), for which the inhibition (viability loss, TRAIL sensitization) is 14.6% (inactive). Take `COCCNC(=O)CN(C(=O)CCC(=O)Nc1cc(C)on1)c1ccc(C)cc1C`: the inhibition (viability loss, TRAIL sensitization) was 12.5% (inactive). Then `O=C(NC1CCCCC1)c1ccc(CNc2c(N3CCOCC3)c(=O)c2=O)cc1`, with -0.739% (inactive).

Regarding `CCOc1ccc2nc(C(=O)N3CCCC(C)C3)sc2c1` (stereo not given), the inhibition (viability loss, TRAIL sensitization) is 31.9% (inactive). Consider `CNc1cncc(-c2cccc(C(=O)N3CCOCC3)c2)n1`, for which the inhibition (viability loss, TRAIL sensitization) was -18.4% (inactive). Then `COc1ccc(C(CCN(Cc2ccc(OC)c(OC)c2)C(=O)CCl)c2ccccc2)cc1` (stereo not given), with 97.3% (active); and `OC[C@@H]1CN(Cc2ccc(Cl)cc2)C[C@H](n2cnc3c(NCc4ccncc4)ncnc32)O1`, with 0.808% (inactive).

Regarding `Cc1oc2c(F)c(F)c(F)c(F)c2c1S(=O)(=O)Nc1cccc(C(F)(F)F)c1`, the inhibition (viability loss, TRAIL sensitization) is 29.6% (inactive). Then `COc1cccc(NC(=O)CN(C)C(C)C(=O)Nc2ccc(C#N)cc2)c1` (stereo not given), with -8.39% (inactive).
